# Laboratory results reported in ChEMBL document CHEMBL1157539, “Thousands of chemical starting points for antimalarial lead identification” (Nature, 2010).
# How the values were obtained:
# Type in all cases: functional
# [1] = test system: Plasmodium falciparum; experiment: GSK_TCMDC: Inhibition of Plasmodium falciparum 3D7 in whole red blood cells, using parasite LDH activity as an index of growth. Test compounds present at 2uM
# [2] = test system: Plasmodium falciparum; experiment: GSK_TCMDC: Inhibition of Plasmodium falciparum Dd2 in whole red blood cells, using parasite LDH activity as an index of growth. Test compounds present at 2uM
# [3] = test system: HepG2; experiment: GSK_TCMDC: Percent inhibition of human HepG2 cell line. Test compounds present at 10uM.
SMILES,Inhibition [1],Inhibition [2],Inhibition [3]
Br.CC1(C)NC(N)=NC(=N)N1OCCCc1ccc(Cl)cc1Cl,95%,95%,54%
Cc1cc(=NN=Cc2ccc(F)cc2)c2ccc(C(F)(F)F)cc2[nH]1,95%,24%,4%
Clc1cc(Nc2ncnc3sc(C#Cc4ncc[nH]4)cc23)ccc1OCc1ccccn1,100%,6%,10%
Cc1nc2c(c([O-])c1Cl)-c1ccc(Oc3cccc(C(F)(F)F)c3)cc1C2=O.[Na+],94%,95%,25%
COc1ccc(CNC(=O)c2cnc3c(O)cccc3c2Nc2cccc(NC(=O)c3ccc(Cl)c(Cl)c3)c2)cc1.O=C(O)C(F)(F)F,96%,89%,54%
Cc1c(-c2ccc(C(=O)NC3CC(C)(C)NC(C)(C)C3)cc2)[nH]c2cc(Cl)c(Cl)cc12,98%,68%,34%
COc1ccc2nccc([C@@H](O)CN3CCC(NCc4nc5ccccc5[nH]4)CC3)c2c1.O=C(O)C(=O)O,92%,2%,41%
COc1ccccc1-c1cccc(Nc2c(Nc3ccc(Cl)cc3)c(=O)c2=O)c1,81%,47%,20%
Cc1ccc2nc(N(CCCn3ccnc3)C(=O)C=Cc3cccs3)sc2c1.Cl,100%,57%,22%
CCOc1cc(Br)c(C(C)NC(=O)c2cccc(OC)c2)cc1OCC (configuration not stated),90%,37%,0%
CC(=O)c1ccc2cc(C(=O)NC3CCC(CCN4CCc5ccc(-c6noc(C)n6)cc5CC4)CC3)[nH]c2c1.Cl (configuration not stated),81%,45%,28%
CC(C)C[C@H](NC(=O)c1ccc(OCCN2CCOCC2)cc1)C(=O)N[C@H](/C=N/NC(=O)c1ccccc1)CCc1ccccc1,98%,90%,17%
CC1Cc2ccccc2N1S(=O)(=O)c1cccc(C(=O)Nc2nc(-c3ccccn3)cs2)c1 (configuration not stated),84%,77%,32%
COc1ccc2nccc([C@@H](O)CN3CCC(NC(=O)/C(=C/c4ccccc4)c4ccc(-c5ccccc5)cc4)CC3)c2c1,94%,38%,4%
O=C(/C=C/c1ccc(Cl)c(Cl)c1)N1CCC(CN2CCC(c3nc4ccccc4n3CCCO)CC2)CC1,96%,0%,60%
Brc1ccsc1-c1nc(NCCC(c2ccccc2)c2ccccc2)no1,94%,81%,17%
Cc1cccc2nc(-c3cccc(-c4ccc(NC(=O)NC5CC5c5ccccc5)cc4)c3)[nH]c12 (configuration not stated),98%,49%,25%

SMILES,Inhibition [1],Inhibition [2],Inhibition [3]
FC(F)(F)c1ccc(-c2cncc(-c3ccc(C(F)(F)F)cc3)n2)cc1,98%,97%,9%
O=C(c1cccs1)N1N=C(c2cccs2)CC1c1cccc([N+](=O)[O-])c1 (configuration not stated),95%,27%,5%
COc1ccc(Nc2nccc(-c3cccc(NC(=O)c4cc5cc(F)ccc5[nH]4)c3)n2)cc1,92%,37%,3%
O=C(c1ccc([N+](=O)[O-])o1)N1CCN(c2nc3c(F)cc(F)cc3s2)CC1,93%,86%,0%
CCCCSc1ccc2nc(-c3c[nH]c4ccc(C#N)cc34)cn2c1,94%,37%,3%
Nc1nc(N)c2c3c(cnc2n1)CCCC3,95%,0%,61%
Fc1cccc(COc2ccc(Nc3ncnc4cc(/C=C/[C@@H]5CCCN5)sc34)cc2Cl)c1,100%,56%,17%
COc1ccc2nccc([C@@H](O)CN3CCC(NCc4ccc5c(c4)nnn5C(C)C)CC3)c2c1.O=C(O)C(=O)O,100%,40%,15%
CN(C)c1cc2c(Nc3ccc4nc(Cc5ccccc5)[nH]c4c3)ncnc2cn1 [GW301888X],85%,29%,11%
Cl.Oc1cccc(Nc2ccnc3cc(-c4cc5ccccc5o4)ccc23)c1,100%,71%,9%
CC(C)(C)OC(=O)Nc1cccc(-c2csc(NC(=N)N)n2)c1,97%,83%,4%
Cc1[nH]c(C)c(-c2ccc(-c3cccc(Cl)c3)nc2)c(=O)c1Br,96%,96%,10%
Cc1c(Cn2nc(Cl)c(N3CCNCC3)cc2=O)cccc1NC(=O)Nc1ccc(-c2ccccc2)cc1.O=C(O)C(F)(F)F,80%,29%,96%
COc1ccc(F)cc1-c1cccc(CNC2CCN(CC3Cn4c(=O)ccc5ccc(F)c3c54)CC2)c1.O=C(O)C(F)(F)F (configuration not stated),100%,27%,46%
COc1ccc(NS(=O)(=O)c2cc(NC(=O)Cn3ccccc3=O)ccc2N2CCCCC2)cc1,92%,83%,20%
CC(C)Sc1nc2c(c(=O)n1CCc1ccccc1)C1(CCCCC1)Cc1ccccc1-2,92%,5%,8%
COc1ccc(F)cc1-c1ccc(C(=O)N2CCCN(c3ccc(C(F)(F)F)cn3)CC2)cc1,100%,100%,4%
